Measured values published in PubChem BioAssay.
For some assays here: Results with a measured potency or affinity are listed apart. Calls of active or inactive are those of the source. Unless noted, how the calls were made is not given here.

Columns and labels:
[1] = antimalarial activity against Dd2 strain (AID 2302;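 active means growth inhibition above 50% at the single 2 µM test dose, taken to imply half-maximal potency below 2 µM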;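 further: 0% = DMSO untreated growth and 100% = chloroquine plus artemisinin killed control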); settings: P. falciparum Dd2 in RBCs, LDH growth readout, 72 h; at 2 µM; hits give high values
[2] = HepG2 cytotoxicity, primary screen, cytotoxicity control for P. falciparum antimalarial project, cell-based, ATP luminescence (AID 2303;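 active means inhibition above 50%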;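 further: 0% = DMSO wells and 100% = digitonin-killed cells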); settings: HepG2 viability, 24-48 h, at 10 µM, hits give high values
[3] = target: L-lactate dehydrogenase (Plasmodium falciparum (isolate CDC / Honduras)) (UniProt Q27743); assay: PfLDH activity inhibition – cell lysate, 3D7 strain, counter-screen for P. falciparum growth inhibition project (AID 2304);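 further: 0% = vehicle and 100% = reference inhibitor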; settings: P. falciparum 3D7 crude extract, LDH APAD/NBT absorbance; at 2 µM; hits give high values
[4] = inhibition of 3D7 malaria parasite growth – strain 3D7 (AID 2306);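 further: 0% = DMSO wells and 100% = chloroquine plus artemisinin control wells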; settings: P. falciparum 3D7 erythrocytic growth, LDH absorbance, 72 h; at 2 µM; hits give high values
[5] = target: Calcium-dependent protein kinase 1 (Plasmodium falciparum (isolate 3D7)) (UniProt P62344); assay: PfCDPK1 kinase inhibitors, biochemical, TCAMS library (AID 1159585; cut-off not given, nearly all actives have IC50 up to about 0.98 µM;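 further: inhibitors leave more ATP so luminescence rises with inhibition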); settings: recombinant PfCDPK1, Kinase-Glo ATP depletion luminescence
[6] = target: Plasmodium falciparum protein kinase 6 (PK6, PF3D7_1337100) (UniProt Q8IDW1); assay: PfPK6 kinase inhibitors, biochemical, TCAMS library (AID 1159586); settings: recombinant PfPK6, Kinase-Glo ATP depletion luminescence
[7] = target: Protein kinase 7 (PK7), Plasmodium falciparum 3D7 (PF3D7_0213400) (UniProt Q7YTF7); assay: inhibition of Plasmodium PK7 catalytic activity – biochemical, TCAMS antimalarial set, Kinase-Glo luminescence (AID 1159587); settings: recombinant PfPK7, Kinase-Glo ATP depletion luminescence
[8] = target: Calcium-dependent protein kinase 4 (Plasmodium falciparum (isolate 3D7)) (UniProt Q8IBS5); assay: PfCDPK4 kinase inhibitors, biochemical, TCAMS library (AID 1159588; cut-off not given, nearly all actives have IC50 up to about 0.91 µM); settings: recombinant PfCDPK4, Kinase-Glo ATP depletion luminescence
Chain of Calcium-dependent protein kinase 4 (Plasmodium falciparum (isolate 3D7)) (Q8IBS5 whole entry, looked up): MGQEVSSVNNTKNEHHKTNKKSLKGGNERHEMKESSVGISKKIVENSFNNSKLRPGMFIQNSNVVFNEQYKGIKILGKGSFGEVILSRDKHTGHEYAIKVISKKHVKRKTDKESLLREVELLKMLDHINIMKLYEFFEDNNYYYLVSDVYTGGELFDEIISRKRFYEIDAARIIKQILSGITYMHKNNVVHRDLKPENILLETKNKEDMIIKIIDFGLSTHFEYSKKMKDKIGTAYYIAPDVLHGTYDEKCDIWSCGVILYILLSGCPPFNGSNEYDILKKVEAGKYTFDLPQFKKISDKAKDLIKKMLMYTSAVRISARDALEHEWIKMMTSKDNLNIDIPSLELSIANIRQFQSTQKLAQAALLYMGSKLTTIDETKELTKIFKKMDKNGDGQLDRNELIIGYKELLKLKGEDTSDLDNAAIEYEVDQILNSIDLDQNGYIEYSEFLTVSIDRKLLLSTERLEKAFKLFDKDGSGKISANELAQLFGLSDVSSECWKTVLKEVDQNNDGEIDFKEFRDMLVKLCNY

Chain of Protein kinase 7 (PK7), Plasmodium falciparum 3D7 (PF3D7_0213400) (Q7YTF7 1-343): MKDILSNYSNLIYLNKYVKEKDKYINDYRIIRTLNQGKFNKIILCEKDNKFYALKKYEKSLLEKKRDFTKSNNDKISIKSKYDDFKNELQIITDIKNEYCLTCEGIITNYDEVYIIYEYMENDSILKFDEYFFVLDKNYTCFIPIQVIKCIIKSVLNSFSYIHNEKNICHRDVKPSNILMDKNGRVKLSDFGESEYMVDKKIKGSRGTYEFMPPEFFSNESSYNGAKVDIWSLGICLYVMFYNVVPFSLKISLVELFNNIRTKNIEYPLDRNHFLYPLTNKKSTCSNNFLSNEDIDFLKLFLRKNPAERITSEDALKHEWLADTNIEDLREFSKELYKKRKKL
Chain of Calcium-dependent protein kinase 1 (Plasmodium falciparum (isolate 3D7)) (P62344 whole entry, looked up): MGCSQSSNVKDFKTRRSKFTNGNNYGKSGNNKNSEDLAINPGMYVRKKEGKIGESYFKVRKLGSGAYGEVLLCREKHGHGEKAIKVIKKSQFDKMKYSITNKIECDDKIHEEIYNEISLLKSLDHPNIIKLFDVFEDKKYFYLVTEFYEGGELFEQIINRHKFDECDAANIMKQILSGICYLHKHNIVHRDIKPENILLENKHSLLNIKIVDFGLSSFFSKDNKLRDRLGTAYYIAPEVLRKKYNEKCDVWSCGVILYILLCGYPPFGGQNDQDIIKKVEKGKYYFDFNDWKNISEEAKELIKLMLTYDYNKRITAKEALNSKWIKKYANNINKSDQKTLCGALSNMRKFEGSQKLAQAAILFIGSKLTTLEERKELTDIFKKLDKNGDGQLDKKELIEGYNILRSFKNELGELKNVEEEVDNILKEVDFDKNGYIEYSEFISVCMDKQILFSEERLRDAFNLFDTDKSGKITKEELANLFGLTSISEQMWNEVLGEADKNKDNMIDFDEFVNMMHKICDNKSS
Chain of L-lactate dehydrogenase (Plasmodium falciparum (isolate CDC / Honduras)) (Q27743 whole entry, looked up): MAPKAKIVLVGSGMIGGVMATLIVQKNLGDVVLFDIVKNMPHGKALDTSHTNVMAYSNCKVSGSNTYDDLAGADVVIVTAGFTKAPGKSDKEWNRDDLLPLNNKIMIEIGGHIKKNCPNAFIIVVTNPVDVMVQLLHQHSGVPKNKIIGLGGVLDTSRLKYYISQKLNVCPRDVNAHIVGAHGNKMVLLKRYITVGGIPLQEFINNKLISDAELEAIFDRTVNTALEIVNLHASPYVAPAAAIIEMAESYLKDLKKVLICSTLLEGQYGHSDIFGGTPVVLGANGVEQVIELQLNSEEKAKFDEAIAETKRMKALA
Chain of Plasmodium falciparum protein kinase 6 (PK6, PF3D7_1337100) (Q8IDW1 1-305): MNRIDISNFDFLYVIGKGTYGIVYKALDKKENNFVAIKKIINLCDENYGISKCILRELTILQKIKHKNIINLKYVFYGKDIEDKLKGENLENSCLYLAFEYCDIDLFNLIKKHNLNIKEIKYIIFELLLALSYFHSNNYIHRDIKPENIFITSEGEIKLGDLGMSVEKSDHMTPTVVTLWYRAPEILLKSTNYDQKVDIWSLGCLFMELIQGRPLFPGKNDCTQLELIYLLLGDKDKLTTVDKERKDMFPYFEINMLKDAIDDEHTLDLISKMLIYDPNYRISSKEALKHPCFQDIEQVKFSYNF

Cc1[nH]c(C)c(-c2ccc(-c3ccc(C#N)cc3)nc2)c(=O)c1Br
inactive: inhibition [2] 5% | inhibition [3] 7% | outcome [5] | outcome [6] | outcome [7] | outcome [8]
active: growth inhibition [1] 87% | growth inhibition [4] 97%

COc1ccc(S(=O)(=O)NC2CCN(c3ccc(C(F)(F)F)cc3NC(=O)OCC(C)C)CC2)cc1
inactive: growth inhibition [1] 13% | inhibition [2] 19% | inhibition [3] 3% | outcome [5] | outcome [6] | outcome [7] | outcome [8]
active: growth inhibition [4] 85%

CCc1ccc(N2C(=O)C3C(Cc4ccc(OC(C)(C)C)cc4)NC4(C(=O)N(Cc5ccccc5)c5ccc(F)cc54)C3C2=O)cc1 (stereo not given)
inactive: growth inhibition [1] 49% | inhibition [2] 9% | inhibition [3] -10% | outcome [5] | outcome [6] | outcome [7] | outcome [8]
active: growth inhibition [4] 96%

COc1ccc(/C=C/c2ccc(-c3c(C)[nH]c(C)c(Cl)c3=O)cc2)cc1OC
inactive: inhibition [2] 12% | inhibition [3] -8% | outcome [5] | outcome [6] | outcome [7] | outcome [8]
active: growth inhibition [1] 96% | growth inhibition [4] 97%

Cc1ccc(C(=O)NCC2CCN(c3ccc(C(F)(F)F)cc3NC(=O)c3ccco3)CC2)cn1
active: growth inhibition [1] 73% | growth inhibition [4] 91%
inactive: inhibition [2] 9% | inhibition [3] 0% | outcome [5] | outcome [6] | outcome [7] | outcome [8]

Cc1ccc(Cl)cc1N1CCN(CCCNC(=O)C2CCN(c3nc4ccccc4[nH]3)CC2)CC1
active: growth inhibition [4] 88%
inactive: growth inhibition [1] -3% | inhibition [2] 41% | inhibition [3] -1% | outcome [5] | outcome [6] | outcome [7] | outcome [8]

COc1ccccc1C1CN(Cc2coc3ccccc3c2=O)Cc2ccccc2O1 (stereo not given)
active: growth inhibition [1] 61% | growth inhibition [4] 87%
inactive: inhibition [2] 4% | inhibition [3] 2% | outcome [5] | outcome [6] | outcome [7] | outcome [8]

COc1ccc(NC(=O)c2ccc(C=Cc3ccc(C(F)(F)F)cc3)cc2)cc1N1CCN(C)CC1
active: growth inhibition [4] 99%
inactive: growth inhibition [1] 47% | inhibition [2] 46% | inhibition [3] -6% | outcome [5] | outcome [6] | outcome [7] | outcome [8]

O=C(CSc1ccccn1)Nc1c(F)cccc1F
inactive: growth inhibition [1] -5% | inhibition [2] -2% | inhibition [3] 1% | outcome [5] | outcome [6] | outcome [7] | outcome [8]
active: growth inhibition [4] 88%

Cc1cc(-c2nc3ccc(CN4CCN(C)CC4)cc3[nH]2)nn1Cc1cc(Cl)ccc1OCc1ccccc1
active: growth inhibition [1] 52% | growth inhibition [4] 100%
inactive: inhibition [2] 3% | inhibition [3] 1% | outcome [5] | outcome [6] | outcome [7] | outcome [8]

COc1ccc(-c2onc(C(F)(F)F)c2-c2cc3ccccc3o2)c(O)c1
inactive: growth inhibition [1] 15% | inhibition [2] 6% | inhibition [3] 0% | outcome [5] | outcome [6] | outcome [7] | outcome [8]
active: growth inhibition [4] 93%

Cc1nnsc1C(=O)Nc1cccc(-c2ccc(-c3nc4ccccc4[nH]3)s2)c1
inactive: growth inhibition [1] 13% | inhibition [3] -3% | outcome [5] | outcome [6] | outcome [7] | outcome [8]
active: inhibition [2] 55% | growth inhibition [4] 89%

O=C(/C=C/c1ccc(Cl)c(Cl)c1)N1CCC(CN2CCC(c3c[nH]c4cnccc34)CC2)CC1
inactive: inhibition [2] 39% | inhibition [3] 7% | outcome [5] | outcome [6] | outcome [7] | outcome [8]
active: growth inhibition [1] 100% | growth inhibition [4] 102%

COc1ccc(-c2csc(N(CCCN(C)C)C(=O)c3cc4c(C)nn(-c5ccccc5)c4s3)n2)cc1
active: inhibition [2] 100% | growth inhibition [4] 102%
inactive: growth inhibition [1] 16% | inhibition [3] -2% | outcome [5] | outcome [6] | outcome [7] | outcome [8]

Cc1ncc([N+](=O)[O-])n1CCOC(=O)NC(NCC1COc2ccccc2O1)C(Cl)(Cl)Cl (stereo not given)
inactive: inhibition [2] -9% | inhibition [3] -4% | outcome [5] | outcome [6] | outcome [7] | outcome [8]
active: growth inhibition [1] 78% | growth inhibition [4] 101%

CCN(Cc1ccccc1)C1CCN(Cc2cc(Br)ccc2O)CC1
inactive: inhibition [2] 6% | inhibition [3] -1% | outcome [5] | outcome [6] | outcome [7] | outcome [8]
active: growth inhibition [1] 97% | growth inhibition [4] 97%

CCCCCCn1c(Sc2ccc(C#N)c([N+](=O)[O-])c2)nnc1-c1ccc(N(C)C)cc1
inactive: growth inhibition [1] 25% | inhibition [2] -1% | inhibition [3] 7% | outcome [5] | outcome [6] | outcome [7] | outcome [8]
active: growth inhibition [4] 92%

Cc1cccc2[nH]c(-c3ccc(-c4cccc(CNCC5CCCO5)c4)cc3)nc12 (stereo not given)
inactive: inhibition [2] 18% | inhibition [3] -5% | outcome [5] | outcome [6] | outcome [7] | outcome [8]
active: growth inhibition [1] 50% | growth inhibition [4] 101%

CC(C)CNc1c2c(nc3cnn(-c4c5c(nc6cn[nH]c46)CCCC5)c13)CCCC2
inactive: growth inhibition [1] -2% | inhibition [2] 7% | inhibition [3] -5% | outcome [5] | outcome [6] | outcome [7] | outcome [8]
active: growth inhibition [4] 100%

Cc1[nH]nc2ccc(-c3cc(OC[C@@H](N)Cc4ccccc4)cnc3-c3ccccc3OCc3cccc(F)c3)cc12
inactive: inhibition [3] -2% | outcome [5] | outcome [6] | outcome [7] | outcome [8]
active: growth inhibition [1] 91% | inhibition [2] 55% | growth inhibition [4] 91%

O=c1[nH]c(Cc2ccccc2)nc2ccc(Cl)cc12
inactive: inhibition [2] 13% | inhibition [3] 3% | outcome [5] | outcome [6] | outcome [7] | outcome [8]
active: growth inhibition [1] 76% | growth inhibition [4] 92%

CC(=O)Nc1cccc(C(=O)Nc2nc3ccc(-c4cc(=O)[nH]c(Nc5ccccc5Cl)n4)cc3[nH]2)c1
active: growth inhibition [1] 62% | growth inhibition [4] 99%
inactive: inhibition [2] -2% | inhibition [3] 6% | outcome [5] | outcome [6] | outcome [7] | outcome [8]

CS(=O)(=O)Cc1ccc(Nc2nccc(NC3CCN(c4nccc(C(F)(F)F)n4)CC3)n2)cc1
active: growth inhibition [4] 88%
inactive: growth inhibition [1] 23% | inhibition [2] 34% | inhibition [3] -3% | outcome [5] | outcome [6] | outcome [7] | outcome [8]

Cc1ccccc1CNc1noc(-c2c(F)cccc2Cl)n1
active: growth inhibition [1] 90% | growth inhibition [4] 97%
inactive: inhibition [2] 14% | inhibition [3] -5% | outcome [5] | outcome [6] | outcome [7] | outcome [8]

CC(C)(C)OC(=O)Nc1cccc(-c2csc(N=C(N)N)n2)c1
inactive: inhibition [2] 4% | inhibition [3] 2% | outcome [5] | outcome [6] | outcome [7] | outcome [8]
active: growth inhibition [1] 83% | growth inhibition [4] 97%

CCc1c[nH]c2c(N3CCCCC3=O)cc(C(=O)N[C@@H](Cc3ccccc3)[C@H](O)CNCc3cccc(OC)c3)cc12
active: growth inhibition [1] 99% | growth inhibition [4] 101%
inactive: inhibition [2] 8% | inhibition [3] -1% | outcome [5] | outcome [6] | outcome [7] | outcome [8]

CC(C)COc1ccc2ccccc2c1CNCCCCCCNCc1c(OCC(C)C)ccc2ccccc12
inactive: inhibition [3] 2% | outcome [5] | outcome [6] | outcome [7] | outcome [8]
active: growth inhibition [1] 95% | inhibition [2] 99% | growth inhibition [4] 90%

Fc1ccc([C@H]2N=C(SCCSC3=N[C@H](c4ccc(F)cc4)[C@H](c4ccc(F)cc4)N3)N[C@H]2c2ccc(F)cc2)cc1
active: growth inhibition [1] 69% | growth inhibition [4] 99%
inactive: inhibition [2] 18% | inhibition [3] -5% | outcome [5] | outcome [6] | outcome [7] | outcome [8]

CC(C)CCNCc1c(O)ccc2ccccc12
active: growth inhibition [1] 51% | growth inhibition [4] 95%
inactive: inhibition [2] 9% | inhibition [3] 2% | outcome [5] | outcome [6] | outcome [7] | outcome [8]

COc1cccc2c(NN=Cc3cccc(Cl)c3)ccnc12
inactive: inhibition [2] 19% | inhibition [3] 6% | outcome [5] | outcome [6] | outcome [7] | outcome [8]
active: growth inhibition [1] 77% | growth inhibition [4] 101%

O=C(/C=C/c1ccc2ccccc2c1)NCCCCCN1CCC(c2c[nH]c3ccccc23)CC1
inactive: growth inhibition [1] 4% | inhibition [2] 18% | inhibition [3] 6% | outcome [5] | outcome [6] | outcome [7] | outcome [8]
active: growth inhibition [4] 90%

O=C(N[C@@H](Cc1ccccc1)C(=O)NC1CCCCC1)c1ccc(O)c(-c2cccc(C(F)(F)F)c2)c1
active: growth inhibition [4] 96%
inactive: growth inhibition [1] 36% | inhibition [2] 11% | inhibition [3] -2% | outcome [5] | outcome [6] | outcome [7] | outcome [8]

Cc1cccc2[nH]c(-c3cc(-c4cccc(Cl)c4)cnc3N)nc12
inactive: inhibition [2] 32% | inhibition [3] 2% | outcome [5] | outcome [6] | outcome [7] | outcome [8]
active: growth inhibition [1] 99% | growth inhibition [4] 101%

CCOC(=O)c1ccc(NC(=O)N(Cc2ccc(-c3ccc(CN4CCNCC4)cc3)cc2)C2CCN(Cc3ccccc3)CC2)cc1
inactive: inhibition [2] 14% | inhibition [3] 3% | outcome [5] | outcome [6] | outcome [7] | outcome [8]
active: growth inhibition [1] 93% | growth inhibition [4] 102%

CC(=O)Nc1ccc(OCCN(CC(C)C)c2ccc(C(F)(F)F)c(C#N)c2)c(Cl)c1
inactive: inhibition [2] 13% | inhibition [3] 2% | outcome [5] | outcome [6] | outcome [7] | outcome [8]
active: growth inhibition [1] 95% | growth inhibition [4] 96%

COc1ccc2nccc([C@@H](O)CN3CCC(NC(=O)c4cc5c(Cl)cc(Cl)cc5[nH]4)CC3)c2c1
inactive: inhibition [2] 22% | inhibition [3] -3% | outcome [5] | outcome [6] | outcome [7] | outcome [8]
active: growth inhibition [1] 98% | growth inhibition [4] 100%

CCCCCCCCc1c(C)[nH]c(C)c(I)c1=O
inactive: inhibition [2] 5% | inhibition [3] 4% | outcome [5] | outcome [6] | outcome [7] | outcome [8]
active: growth inhibition [1] 77% | growth inhibition [4] 91%

O=C(Nc1ccc(F)cc1)c1cnc(N2CCN(c3ccncc3)CC2)c(Cl)c1
active: growth inhibition [1] 81% | growth inhibition [4] 100%
inactive: inhibition [2] 41% | inhibition [3] -3% | outcome [5] | outcome [6] | outcome [7] | outcome [8]

COc1cccc(CNC[C@@H](O)[C@H](Cc2ccccc2)NC(=O)c2cc(OC(C)C)cc(N3CCCCS3(=O)=O)c2)c1
inactive: growth inhibition [1] 49% | inhibition [2] 8% | inhibition [3] 5% | outcome [5] | outcome [6] | outcome [7] | outcome [8]
active: growth inhibition [4] 95%

Oc1ccc(CCNc2nc(NCc3ccccc3-c3ccc(C(F)(F)F)cc3)nc(NC3CCNCC3)n2)cc1
inactive: growth inhibition [1] 2% | inhibition [2] 12% | inhibition [3] 4% | outcome [5] | outcome [6] | outcome [7] | outcome [8]
active: growth inhibition [4] 97%
